# Screening results (PubChem BioAssay)
# ALDH1A1 block: qHTS Assay for Inhibitors of Aldehyde Dehydrogenase 1 (ALDH1A1) | Purified ALDH1A1, NADH fluorescence, propionaldehyde substrate | 220,000 compounds, 7.3% hits | Aldehyde dehydrogenase 1A1 (Homo sapiens), P00352 | Potency, µM (doses to about 75.3 µM), for the others: at the highest dose activity, negative = inhibition, actives largely listed as inhibitors; active means well fitted inhibition curve with a large enough effect, not every such curve was filed as active; inconclusive means small, poorly fitted or top-dose-only effect, or another doubt; inactive means no such curve, though single readings can be large or run the other way;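 further: potency means the concentration at half of the fitted maximal effect; plate controls were no enzyme wells and a reference inhibitor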
# Sfp PPTase inh: qHTS Assay for Inhibitors of Bacillus subtilis Sfp phosphopantetheinyl transferase (PPTase); 4'-phosphopantetheinyl transferase ffp (Bacillus subtilis), Q9F4F7; 310,000 compounds, 3.5% hits; Biochemical Sfp PPTase activity, qHTS; AID 1490, 2009; Potency, µM, for the others: largest response in the series, negative = inhibition, usual class: inhibitors;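 further: the enzyme is Sfp with the accession as filed and its product quenches rhodamine fluorescence; potency means the concentration at half of the fitted maximal effect; 0% = enzyme reaction without inhibitor and -100% = no enzyme wells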
#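 Compounds were incubated with enzyme (final 15 nM) for 15 min at room temperature before substrate addition started the reaction. Fluorescence at 525 nm excitation, 598 nm emission was recorded immediately and after 30 minutes.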
# KDM4E inh: qHTS Assay for Inhibitors of Human Jumonji Domain Containing 2E (JMJD2E) | Lysine-specific demethylase 4E (Homo sapiens), B2RXH2 | JMJD2E catalytic domain, FDH-coupled NADH fluorescence (FDH is formaldehyde dehydrogenase) | Potency, µM (highest dose often 57.1 µM), for inactives: at the top dose activity change, negative = inhibition, usual class: inhibitors | 230,000 compounds, 1.6% hits | AID 2147, 2009; active means well fitted inhibition curve with a large enough effect, not every such curve was filed as active; inconclusive means small, poorly fitted or top-dose-only effect, or another doubt; inactive means no such curve, though single readings can be large or run the other way;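 further: potency means the concentration at half of the fitted maximal effect; 0% = wells with enzyme and -100% = buffer wells without enzyme; nearly all actives have a fitted effect of over 50% in size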
# Target sequence (B2RXH2 1-337 limits assumed): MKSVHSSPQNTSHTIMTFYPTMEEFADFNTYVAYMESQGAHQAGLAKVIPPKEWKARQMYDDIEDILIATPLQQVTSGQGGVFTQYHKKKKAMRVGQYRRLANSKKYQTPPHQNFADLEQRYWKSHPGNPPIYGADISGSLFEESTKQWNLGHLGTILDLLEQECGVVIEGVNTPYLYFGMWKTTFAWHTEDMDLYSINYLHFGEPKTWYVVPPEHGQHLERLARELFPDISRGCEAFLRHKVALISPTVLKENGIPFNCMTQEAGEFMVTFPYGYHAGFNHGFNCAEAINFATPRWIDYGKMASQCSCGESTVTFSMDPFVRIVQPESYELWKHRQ
# Lamin A splicing: qHTS Assay for Modulators of Lamin A Splicing; HeLa LMNA splicing GFP/RFP minigene ratio, 48 h; Potency, µM (series often up to 46.1 µM), without a hit: at the top dose ratio change, negative = inhibition, actives largely listed as inhibitors; 200,000 compounds, 0.01% hits; AID 1487, 2009; active means well fitted inhibition curve with a large enough effect in the signal ratio, with a control signal flat, not every such curve was filed as active; inconclusive means small, poorly fitted or top-dose-only effect, or effect the other way, or a change in a side signal; the % refers to the signal ratio; further: potency means the concentration at half of the fitted maximal effect; on the % scale 0 is the no-effect control and ±100 the full control effect
#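 Read-out is the ratio of GFP to DsRed2 object intensity, acquired by 488 nm laser-scanning cytometry on HeLa lamin A-EGFP minigene reporter cells. Compound incubation 48 hrs at 37 °C in Opti-MEM with 2% FBS; DMSO 0.5% final.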
# G9a block: qHTS Assay for Inhibitors of Histone Lysine Methyltransferase G9a. G9a H3K9 monomethylation, AlphaScreen, 2 h. Potency, µM (doses to about 102 µM), for the others: at the highest dose activity, negative = inhibition, actives largely listed as inhibitors. 350,000 compounds, 8.8% hits. AID 504332, 2011; further: potency means the concentration at half of the fitted maximal effect; on the % scale 0 is the no-effect control and ±100 the full control effect; nearly all actives have a fitted effect of over 75% in size
# Target sequence (Q96KQ7 913-1193 limits assumed): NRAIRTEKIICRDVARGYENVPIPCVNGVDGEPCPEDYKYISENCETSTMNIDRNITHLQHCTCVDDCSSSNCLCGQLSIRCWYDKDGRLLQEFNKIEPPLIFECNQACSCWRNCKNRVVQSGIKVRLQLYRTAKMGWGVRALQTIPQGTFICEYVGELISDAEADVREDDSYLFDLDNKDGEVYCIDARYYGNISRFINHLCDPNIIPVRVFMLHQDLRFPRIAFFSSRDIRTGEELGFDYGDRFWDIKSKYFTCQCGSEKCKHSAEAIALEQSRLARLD
#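 Step 1: enzyme (final 20 nM) with compound, 15 min RT. Step 2: substrate peptide 500 nM and SAM 20 uM, 2 h RT. Step 3: anti-H3K9me1 antibody and AlphaScreen beads, 10 min, then plate read.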
# miR-21 act: qHTS Assay for Modulators of miRNAs and/orActivators of miR-21. HeLa miR-21 FLuc reporter, luciferase, 48 h. Potency, µM (titrated, usually from 38.3 µM), inactives show at the top dose activity change, positive = activation, actives largely listed as activators. 340,000 tested, under 10 active. AID 2288, 2010;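 further: % of control where 0% means no effect; miR-21 action dims this reporter so a rising signal means less miR-21 action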
#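 Compounds were titrated across several concentrations (up to approximately 40 uM) and incubated 48 hours with HeLa miR-21-FLuc reporter cells (miR-21 target sequence downstream of FLuc, endogenous miR-21). Readout was firefly luciferase luminescence after lytic detection reagent.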
# The depositor's hits bear a star; ? = inconclusive; . = no result shown; [ ] = dose if it differs, or a comment. Rows were chosen to be rich in hits. Some 13% of all compounds tested hit in one or more screens of this group. Unless noted, the call rests on the fitted dose curve; in most records, active means well fitted curve in the direction sought with a large enough effect; inconclusive means small, poorly fitted or top-dose-only effect, or another doubt; inactive means no such curve, though single readings can be large; an effect the other way counts as inactive or inconclusive.
SMILES,ALDH1A1 block,Sfp PPTase inh,KDM4E inh,Lamin A splicing,G9a block,miR-21 act
S=C(NCCCN1CCOCC1)NC1CCCC1,7%,-2%,2%,-4%[46 µM],2%,-3%
COc1cc(C(=O)NCCNC(=O)c2cc(OC)c(C)c(OC)c2)cc(OC)c1C,.,25%,.,.,32µM*,0%
Cc1ccc(-c2csc3ncn(-n4c(C)ccc4C)c(=O)c23)o1,32µM*,-11%,?,?,10µM*,?
Oc1c(Br)cc(/C=N/n2c(-c3ccccc3)n[nH]c2=S)c(O)c1Br,.,-13%,.,.,0.4µM*,2%
COc1cccc(NS(=O)(=O)c2ccc(C)c(C(=O)N3CCCCC3)c2)c1,.,13%,.,.,9%,11%
CCc1ccc(-n2c3nc(=O)[nH]c(=O)c-3cc3c(C)nn(-c4ccccc4)c32)cc1,.,.,.,.,-4%[59 µM],0%
COc1ccc(-c2ccc(=O)n(Cc3ccccc3)n2)cc1,.,0%,.,.,.,-12%
CC(=O)N1CCN(C(=O)c2cc(S(=O)(=O)Nc3ccc(S(C)(=O)=O)cc3)ccc2Cl)CC1,-2%,0%,7%,.,12%,-3%
c1coc(-c2nn3c(Cn4nnc5ccccc54)nnc3s2)c1,10µM*,45µM*,-2%,-13%,?,-9%
O=C(CN1CCN(S(=O)(=O)c2ccccc2)CC1)NC(=O)NCc1ccco1,.,8%,-10%,.,-3%,3%
Cc1ccc2nc(C)cc(C(=O)OCC(=O)c3ccc(Cl)c([N+](=O)[O-])c3)c2c1,20µM*,-4%,-11%,24%,.,1%
CCN(C(=O)COC(=O)/C=C/c1cccc([N+](=O)[O-])c1)c1ccccc1,14µM*,-2%,3%,.,?,0%
CCc1ccccc1NC(=O)c1ccc2c(c1)CCCN2S(C)(=O)=O,.,.,.,.,-14%[59 µM],-16%
O=C(N/N=C\c1ccc(F)cc1)c1csnn1,4%,1.4µM*,3%,15%,1.6µM*,-24%
COc1ccc(OC)c(NC(=O)CCCN2C(=O)C3C4C=CC(C4)C3C2=O)c1 (stereo not drawn),?,4%,-1%,-4%,-38%,0%
Cc1cc(C(F)(F)F)nc(SCCN2CCOCC2)c1C#N,22µM*,-26%,-2%,?,13µM*,-8%
C[C@@H](NC(=O)c1[nH]cnc1C(=O)Nc1nccs1)c1ccccc1,.,.,.,.,3%[0.501 µM],.
CCCCCCCCCCCCCCCCOCCOCCOCCOCCOCCOCCOCCOCCOCCOCCOCCOCCOCCOCCOCCOCCOCCOCCOCCOCCO,.,50µM*,.,.,-5%[12.7 µM],.
Cc1nc(NC(=O)c2ccc(Cl)cc2)nc2cc3c(cc12)OCO3,?,23%,?,1%,6%[59 µM],-11%
Cc1ccc(C)c(C(=O)CSc2nc(-c3ccccc3)nc3c2CCCC3)c1,.,.,.,.,31%[59 µM],-7%
CC(C)(C)c1ccccc1NC(=O)CSc1nc(-c2cccs2)cc(C(F)(F)F)n1,.,.,.,.,2%[59 µM],1%
COc1ccc(C(=O)N/N=C(/C)c2ccc(N3CCCCC3)cc2)cc1,?,-2%,1%,3%,20%[59 µM],-64%
COC(=O)c1cccc(NC(=O)CSc2nnnn2C)c1,14µM*,21%,4%,13%,-3%[59 µM],-13%
CC1(C)CC1C(=O)Nc1ccc([N+](=O)[O-])cc1Br (stereo not drawn),-6%,-1%,-4%,-4%,-22%,-12%
Cc1ccsc1/C=C/c1ccc2cccc(O)c2n1,-9%,50µM*,?,?,?,-41%
SMILES,ALDH1A1 block,Sfp PPTase inh,KDM4E inh,Lamin A splicing,G9a block,miR-21 act
COc1cc(/C=C2\N=C(c3c(-c4ccccc4)noc3C)OC2=O)ccc1OC(C)=O,?,13%,7%,-9%[46 µM],-50%,-3%
CC(C)(C)Nc1c(-c2ccc(O)cc2)nc2ccc(Cl)cn12,?,63µM*,-2%,.,.,6%
CCC(C)(C)n1nnnc1C(c1cc2cc(OC)ccc2[nH]c1=O)N1CCc2ccccc21 (stereo not drawn),?,-38%,?,-8%,?,0%
CCCC(c1nnnn1CC(=O)OCC)N(Cc1cc2c(C)cc(C)cc2[nH]c1=O)C1CCCC1 (stereo not drawn),8.9µM*,-13%,?,?,28µM*,-3%
CN(C(=O)COC(=O)CNC(=O)c1ccc(C(C)(C)C)cc1)c1c(N)n(Cc2ccccc2)c(=O)[nH]c1=O,.,.,.,.,-9%[2.33 µM],.
c1ccc(-c2csc(Nc3ncccn3)n2)cc1,8%,20%,15%,-7%,-1%[59 µM],-72%
Cc1c(O)nc(SCC(=O)Nc2ccc(Cl)cc2Cl)n(-c2ccc(F)cc2)c1=O,.,.,.,.,14%[59 µM],-1%
Cc1ccc(OCC(=O)Nc2ccc(C(N)=O)cc2)cc1,.,7%,.,.,13%,5%
COCC(=O)NCc1ccc2c(c1)cc(C)n2C,2%,11%,-8%,-10%,-19%,-1%
CCn1c(SCC(=O)N(C)CC(=O)Nc2ccc(OC)cc2)nnc1-c1ccco1,.,.,.,.,20µM*,.
CC(C)=C1CCC(C)CC1=O (stereo not drawn),1%,.,.,.,.,.
Cc1cc(C)c2c(=O)c3c(oc2c1)C(=O)N(CCCOC(C)C)C3c1ccccc1F (stereo not drawn),.,.,.,.,0%[59 µM],-2%
CC1(C)CC(=O)C(/C=N/c2ccccn2)=C(O)C1,14µM*,7%,6%,-5%,?,-6%
COc1ccc(S(=O)(=O)N2CCN(C(=O)CC3CC4CCC3C4)CC2)cc1 (stereo not drawn),.,.,.,.,8%[12.7 µM],.
Cc1cc(-c2ccc(S(=O)(=O)Nc3ccccc3F)s2)on1,.,.,.,.,0%[59 µM],-1%
Cc1ccc(-n2c(-c3nn(C)cc3Cl)n[nH]c2=S)cc1,1%,13µM*,?,0%,3.2µM*,-20%
Cc1ccc(S(=O)(=O)NCCCCCC(=O)Nc2nccs2)cc1,16µM*,5%,2%,-13%,11µM*,10%
CC(=O)NC(=S)Nc1sc2c(c1C(N)=O)CCC(C)C2 (stereo not drawn),8.9µM*,-12%,-1%,-6%[46 µM],.,-58%
